Assay results taken from PubChem BioAssay (NCI).
This is part of a sample that, as a whole, favours compounds with a hit. Of some 83,000 tested, about 20% had one in any assay.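 Each cell line was grown in a 96-well plate and treated with one concentration of compound for 48 hours. Values below 10 were considered active.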 Values without a mark were called inactive. Calls of active or inactive are those of the source.

Columns and labels:
Test in all cases: NCI-60 one-dose screen, 48 h (100 = growth as untreated, 0 = no growth, -100 = all killed)
Conditions in all cases: 10 µM unless noted
[1] = test system: NCI-H23 lung
[2] = test system: NCI-H226 lung
[3] = test system: NCI-H322M lung
[4] = test system: HOP-62 NSCLC
[5] = test system: NCI-H460 lung
[6] = test system: HOP-92 NSCLC
[7] = test system: NCI-H522 lung
[8] = test system: A549/ATCC NSCLC
[9] = test system: 786-0 renal
[10] = test system: COLO 205 colon

SMILES	growth [1]	growth [2]	growth [3]	growth [4]	growth [5]	growth [6]	growth [7]	growth [8]	growth [9]	growth [10]
COc1c2occc2c(OC)c2c(=O)c(-c3cc(-c4ccc(F)cc4)c(C#N)c(N)n3)c(C)oc12	36.1%	72.1%	40.3%	27.9%	24.9%	30.6%	49.4%	25.2%	51.2%	27.2%
COc1cc(/C=C/C(=O)c2cccc(-n3cc(-c4cc(OC)c(OC)c(OC)c4)[nH]c3=O)c2)cc(OC)c1OC	6.11% (active)	58%	46%	42.9%	-1.97% (active)	-12.2% (active)	-66.8% (active)	35.1%	19%	-36.1% (active)
COc1ccc(C2CC(c3ccc(OC)cc3OC)=NN2c2ccc(S(N)(=O)=O)cc2)cc1 (stereo not given)	90.7%	101%	94.4%	119%	87.3%	77.7%	63.7%	59%	99.3%	112%
Nc1cc2c(cc1C(=O)c1cccc(F)c1)OCCO2	95.4%	91.4%	98.5%	95%	104%	72.9%	87.3%	91.6%	94%	111%
CCOC(=O)C1C(=O)C=C(c2ccc(OC)cc2)CC1c1sc(N(C)Cc2ccccc2)nc1Cl (stereo not given)	77.7%	82.6%	76.1%	81.6%	82.8%	29.8%	68.7%	82%	84.6%	108%
O=C(Oc1ccccc1[N+](=O)[O-])C1CCCN1C(=O)OCc1ccccc1 (stereo not given)	95.1%	99.8%	121%	111%	116%	86.3%	101%	98.5%	98.6%	115%
COc1cc(C2C3=C(COC3=O)Nc3cc4c(cc32)CCC4)cc2c1OCO2 (stereo not given)	19.6%	31.9%	50.7%	35.5%	7.05% (active)	41.1%	-3.96% (active)	18.7%	18.1%	-63.1% (active)
COc1cc(NC(=O)SC2=NCCS2)cc(OC)c1	95%	98.7%	110%	108%	101%	84.7%	86.4%	101%	101%	109%
CCCCC(CC)OC(=O)C(Br)CC (stereo not given)	92.7%	108%	101%	111%	109%	95.8%	103%	103%	98.4%	111%
COc1ccc2c(c1)cn1c3ccc(OC)cc3[nH]c(=O)c21	33.3%	5.93% (active)	-45.3% (active)	5.85% (active)	-51% (active)	28.4%	-44.9% (active)	-57% (active)	-88.3% (active)	-61.3% (active)
COc1ccc2c(c1)OC1=C(C(=O)OC1)C2c1cc(OC)c2c(c1)OCO2 (stereo not given)	46.2%	21.3%	49%	29.6%	4.22% (active)	55%	4.87% (active)	14.4%	20.5%	-38.1% (active)
Brc1cccc(-c2cc(-c3ccc4c(c3)OCCCO4)[nH]n2)c1	66.2% [25 µM]	72% [25 µM]	68% [25 µM]	53% [25 µM]	16% [25 µM]	56.8% [25 µM]	2.15% [25 µM] (active)	44.4% [25 µM]	85.2% [25 µM]	36.3% [25 µM]
Cc1ccc(C(=O)C2=Cc3cc4ccccc4n3Cc3cnnn32)cc1	100%	98.1%	95.9%	87.4%	108%	86%	64.5%	99.2%	94.6%	111%
Cn1c2ccc(Br)cc2c2c3c(c4c5ccccc5[nH]c4c21)C(=O)N(O)C3=O	-42.6% (active)	24.1%	-68% (active)	-67.8% (active)	-14.8% (active)	-77.3% (active)	-67% (active)	-13.8% (active)	-93.8% (active)	-84.4% (active)
Cc1csc(NC(c2ccc(Br)cc2)c2c(C)nc3ccccn23)n1 (stereo not given)	84%	81.6%	84.9%	92.8%	98.4%	42.9%	89.3%	87.6%	90.4%	90.2%
O=C(NNC(=O)N1c2ccccc2C=Cc2ccccc21)c1ccccc1	101%	113%	107%	114%	106%	103%	94%	103%	103%	112%
Cc1c(C(N)=O)sc2c1c(=O)n(Cc1ccccc1)c1nnc(Nc3ccccc3)n21	101%	106%	105%	89.1%	119%	101%	87.1%	94.4%	105%	101%
COc1ccc2[nH]c(=O)c3c4ccccc4cn3c2c1	39.4%	37%	11.6%	39.3%	2.51% (active)	33.7%	3.62% (active)	40.1%	17.7%	0.252% (active)
O=C1c2ccccc2-c2ccccc2C1(Cl)Cl	-20.8% (active)	88.4%	86.7%	-98% (active)	4.08% (active)	-78.4% (active)	-88.6% (active)	-21.2% (active)	103%	92.3%
O=C(/C=C/c1cc(-c2ccc3c(c2)OCO3)n[nH]1)c1ccc2c(c1)OCO2	94.6%	89.4%	86.6%	96.9%	97.5%	77.7%	72%	90.7%	99.2%	97.7%
O=c1c2sc3ncccc3c2nnn1-c1ccccc1	99.1%	100%	114%	105%	106%	97.5%	111%	102%	100%	114%
O=C(c1ccccc1)c1c(/C=C/c2ccccc2)c2ccccc2[nH]c1=O	94.2%	89.9%	82.8%	87.1%	114%	73%	83.4%	93.5%	92.2%	110%
COc1cc(Nc2ncccc2C(=O)NCc2cn(Cc3cccc(Oc4ccccc4)c3)nn2)cc(OC)c1	66.2%	91.7%	65.2%	56.6%	20.2%	108%	5.73% (active)	38.6%	51%	38.3%
COc1ccc(Nc2ncccc2C(=O)NCc2cn(Cc3cccc(Oc4ccccc4)c3)nn2)cc1	54.6%	71.7%	46.1%	51.2%	22.3%	68.5%	26.1%	49.2%	51.3%	43.9%
COc1ccc(C2NN=C3c4ccccc4CCC32)cc1 (stereo not given)	67.7%	73.5%	104%	67.3%	56.3%	67.5%	47.2%	68.1%	91.3%	78.4%
CN(C)CCCC(C#N)c1ccccc1 (stereo not given)	103%	107%	115%	103%	116%	105%	119%	105%	97.9%	119%
N/C(=N\C(N)=N\c1nc2ccccc2s1)c1ccncc1	77.7%	76.1%	96%	60.7%	94%	65.2%	2.64% (active)	89.3%	73.9%	64.3%
CCOC(=O)C1=C(C)NC(C)=C(C(=O)OCC)C1(C)C	113%	98.8%	107%	102%	111%	98.3%	98.1%	93.2%	88.2%	113%
